From PubChem BioAssay AID651804 (National Center for Advancing Translational Sciences (NCATS), 2012)
About 20 (2%) of roughly 1,200 compounds were called active. Not shown: some 23% with an inconclusive outcome. The sample as a whole holds a higher share of actives than the screen did. Values without a mark were called inactive. The call rests on the fitted dose curve; in most records, active means well fitted inhibition curve with a large enough effect; inconclusive means small, poorly fitted or top-dose-only effect; inactive means no such curve, though single readings can be large or run the other way.

biological target: Transcriptional regulator ERG (Homo sapiens) (UniProt P11308); test: qHTS for Small Molecule Inhibitors of the ERG Ets/DNA interaction: HTRF assay against cherry picks; settings: His-ERG Ets domain with biotin-DNA; series mostly up to 154 µM; activity change, negative = inhibition: at the top concentration
Description: The Ets family of proteins is a family of ~30 conserved transcription factors defined by the presence of an ~85 amino acid domain referred to as the Ets domain, which mediates sequence-specific DNA binding to a core DNA element GGAA/T.The Ets family member ERG has been linked to several neoplasms. […] More extensive studies of the effects of over-expression of ERG in prostate cells have recently been carried out and have shown that over-expression of ERG results in increased invasion. […] We will carry out a high throughout screen to identify inhibitors of the interaction between ERG and DNA using a fluorescence polarization (FP) assay with a His-tagged ERG Ets domain and fluorescently-labeled DNA probes to develop small molecule inhibitors of this interaction as probes to test this hypothesis and lay the groundwork for the development of targeted therapies against ERG. This is the counterscreen against the cherry picks. NIH Molecular Libraries Probe Production Network [MLPCN] NIH Chemical Genomics Center [NCGC] Grant: NS066464 PI Name: John Bushweller, University of Virgina
2 ul of protein solution (200 nM ERG domain in 300mM KCl, 50mM Tris-HCl, 1mM EDTA, 1mM DTT, pH 7.5); 20 nl Control plate and compound library plate; 2 ul of 200 nM biotin-DNA; incubate for 10 min at RT; 1 ul of anti-His antibody conjugated to the long-life fluorescent cryptate donner […] (5ng/ul) and streptavidin conjugated to the acceptor compound […] (0.2 ng/ul) mix; incubate 10 min and measure FRET (Excitation = 320 nm, Emission = 615, 665 nm).
Potency means the concentration at half of the fitted maximal effect.

Transcriptional regulator ERG (Homo sapiens), sequence (P11308 whole entry, looked up, the tested form may be a part): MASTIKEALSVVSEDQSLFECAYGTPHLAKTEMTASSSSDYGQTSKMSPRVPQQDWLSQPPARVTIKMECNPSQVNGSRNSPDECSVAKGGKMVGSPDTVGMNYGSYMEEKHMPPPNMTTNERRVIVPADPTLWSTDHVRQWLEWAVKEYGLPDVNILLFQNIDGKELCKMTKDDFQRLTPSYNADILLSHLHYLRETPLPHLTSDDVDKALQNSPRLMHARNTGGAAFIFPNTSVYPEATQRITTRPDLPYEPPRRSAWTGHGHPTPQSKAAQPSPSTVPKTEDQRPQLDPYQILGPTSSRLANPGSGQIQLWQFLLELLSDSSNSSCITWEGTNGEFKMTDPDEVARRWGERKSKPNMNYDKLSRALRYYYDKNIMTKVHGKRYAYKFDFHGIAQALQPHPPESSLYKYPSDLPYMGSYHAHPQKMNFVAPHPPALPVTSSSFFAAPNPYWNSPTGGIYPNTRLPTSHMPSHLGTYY

SMILES	Potency	activity change, negative = inhibition [%]
CN1[C@@H]2CCC[C@H]1CC(=O)C2	–	-23.7
C=C1C2C[C@@]3([C@@H]1O)[C@@H](C[C@@H]2O)[C@@]12C4[C@@H]3C[C@@H]1[C@@](C)(CC[C@@H]2O)CN4CC	–	-25.6
CC(=O)C1(c2ccccc2)CCN(C(=O)C2CCC(=O)N(CCc3cccc(F)c3)C2)CC1 (stereo not given)	–	-19.4
C[N+]1(C)[C@@H]2CC[C@H]1CC(OC(=O)C(CO)c1ccccc1)C2 (stereo not given in full)	–	-26.6
Nc1ccc2nonc2c1[N+](=O)[O-]	50.1 µM (active)	–
